Activity calls are given as the source filed them. How the calls were made is not given here.

As a reminder, the inhibition is the share of the control response that was lost under treatment.

For the assay, the target named is Pantothenate synthetase (Mycobacterium tuberculosis (strain ATCC 25618 / H37Rv)) (UniProt P9WIL5). Put plainly: Coupled enzyme confirmation of inhibitors against recombinant Mtb PanC (AID 375).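 Further: 0% = full reaction with vehicle and 100% = no enzyme background.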 To be noted: coupled enzyme assay; at 10 µM, active compounds read high.
Sequence of Pantothenate synthetase (Mycobacterium tuberculosis (strain ATCC 25618 / H37Rv)) (P9WIL5 whole entry, looked up): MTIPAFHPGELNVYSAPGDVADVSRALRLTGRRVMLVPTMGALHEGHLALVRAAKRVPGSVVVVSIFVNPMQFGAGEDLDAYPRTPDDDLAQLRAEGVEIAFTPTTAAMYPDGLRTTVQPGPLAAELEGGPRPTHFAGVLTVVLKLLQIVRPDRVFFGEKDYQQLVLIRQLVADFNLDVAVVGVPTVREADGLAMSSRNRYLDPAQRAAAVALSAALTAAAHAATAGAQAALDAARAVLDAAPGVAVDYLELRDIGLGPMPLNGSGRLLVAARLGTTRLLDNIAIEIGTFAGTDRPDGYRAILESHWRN
As to `Cc1ccc(S(=O)(=O)N(C)c2ccc(OCC(=O)OCc3c(C)noc3C)cc2)cc1`, the inhibition was 0% (inactive).

For `COc1ccc(-n2c(=O)cc(N3CCN(Cc4ccccc4)CC3)[nH]c2=O)cc1`, the inhibition was 0% (inactive).

As to `COCCn1nnnc1C(c1cc2cc(C)cc(C)c2[nH]c1=O)N1CCN(c2ccccc2F)CC1` (stereo not given), the inhibition is 2% (inactive).

Turning to `CC(=O)Nc1nc(C)c(-c2csc(Nc3ccc(O)cc3)n2)s1`, the inhibition was 0% (inactive).

With `Cn1c(SCc2nnc3n2CCCCC3)nc2ccccc21`, the inhibition is 0% (inactive).

With `Cc1cc(Nc2ccccc2)n(CCC#N)n1`, the inhibition is 14% (inactive).

In the case of `N=c1nc(N2CCCCC2)cc(N)n1O`, the inhibition was 0% (inactive).

As to `O=C(O)c1ccc(COc2ccc(Cl)cc2)o1`, the inhibition was 0% (inactive).

With `CN1CCN(C2=Nc3ccccc3Oc3ccc(Cl)cc32)CC1`, the inhibition was 4% (inactive).

Regarding `COC(=O)c1c(-c2ccc(F)cc2)noc1N`, the inhibition is 2% (inactive).

With `COc1ccc(CSCCN)cc1Cl`, the inhibition is 0% (inactive).

On to `Cc1cc(C)c(S(=O)(=O)Nc2cccnc2)c(C)c1`, for which the inhibition was 0% (inactive).

With `COc1ccccc1N1CCN(C(=O)c2cc(-c3ccc(Cl)c(Cl)c3)on2)CC1`, the inhibition was 0% (inactive).

Take `Nc1nc(CN2CCN(Cc3ccc4c(c3)OCO4)CC2)nc(Nc2ccccc2)n1`: the inhibition is 0% (inactive).

Regarding `Cc1nc(NC2=NCN(CCc3ccccc3)CN2)nc2c(C)cccc12`, the inhibition is 0% (inactive).

As to `NCC(O)COc1ccc2c(c1)OCO2` (stereo not given), the inhibition was 0% (inactive).

For the compound `COc1ccc(OCCCC(=O)Nc2ccc3c(c2)OCCO3)cc1`, the inhibition was 4% (inactive).

Regarding `N#Cc1ccc(COC(=O)Cn2nnc(-c3ccccc3)n2)cc1`, the inhibition is 0% (inactive).

Turning to `CCOc1ccc(N2CC(C(=O)NCCc3ccc(OC)c(OC)c3)CC2=O)cc1` (stereo not given), the inhibition was 0% (inactive).

As for `CCC(C)(C)NC(=O)CN(Cc1ccc2c(c1)OCO2)C(=O)CCC(=O)Nc1ccccn1`, the inhibition is 3% (inactive).

For `O=C(Cn1ncc2ccccc21)N1CCN(c2cccc(C(F)(F)F)c2)CC1`, the inhibition is 2% (inactive).

Turning to `COc1ccccc1CNC(=O)C1CCCN(S(=O)(=O)c2cccc3cccnc23)C1` (stereo not given), the inhibition was 1% (inactive).

Consider `COc1ccc(-c2nnnn2C)cc1S(=O)(=O)NCc1ccccc1`, for which the inhibition was 1% (inactive).

As for `Cc1nc2ccc(S(=O)(=O)NCC(=O)N3CCc4ccccc4C3)cc2s1`, the inhibition is 2% (inactive).

Regarding `C=CCn1c(SCn2nnc3ccccc3c2=O)nnc1-c1ccc(Br)cc1`, the inhibition is 2% (inactive).

On to `CCOC(=O)C1CCCN(C(=O)c2ccc3c(=O)n(CCOC)c(=S)[nH]c3c2)C1` (stereo not given), for which the inhibition is 2% (inactive).

For the compound `CCOc1cccc(C(=O)N(Cc2ccc(F)cc2)C2CCS(=O)(=O)C2)c1` (stereo not given), the inhibition is 3% (inactive).

Take `CCOC(=O)C1=C(C)NC(=O)C(C#N)C1c1ccco1` (stereo not given): the inhibition is 5% (inactive).

On to `Cc1ccc(OCC2Cn3c(nc4c3c(=O)n(C)c(=O)n4C)O2)cc1` (stereo not given), for which the inhibition was 0% (inactive).

With `Cn1c(=O)[nH]c(=O)c2c1nc(NCCCn1ccnc1)n2Cc1cccc(Br)c1`, the inhibition is 0% (inactive).

As for `C=CCn1c2ccccc2c2nnc(SCC(=O)NC(C(=O)OC)C(C)C)nc21` (stereo not given), the inhibition is 4% (inactive).

As to `CS(=O)(=O)N1CCN(C(=O)c2ccc(-c3ccccc3)cc2)CC1`, the inhibition is 9% (inactive).

As for `O=C(Nc1ccc2c(c1)OCO2)N1CCN(c2ncccn2)CC1`, the inhibition is 0% (inactive).

Regarding `O=C1CC(c2ccccc2)CC(O)=C1C=NCCN1CCOCC1` (stereo not given), the inhibition was 5% (inactive).

Consider `CCOC(=O)C(CCc1nnc(N)s1)C(=O)OCC`, for which the inhibition is 4% (inactive).

In the case of `COc1cc(C2c3c(oc4c(C)cc(C)cc4c3=O)C(=O)N2Cc2cccnc2)cc(OC)c1OC` (stereo not given), the inhibition is 2% (inactive).

For the compound `CCCCC(CC)C(=O)Nc1ccccc1C#N` (stereo not given), the inhibition was 0% (inactive).

Regarding `Cc1cc(C(=O)OCC(=O)N2c3ccccc3CC2C)c(C)o1` (stereo not given), the inhibition is 3% (inactive).

As to `CCOc1cc(C(=O)Nc2ncccn2)cc(OCC)c1OCC`, the inhibition is 2% (inactive).

For `Cc1ccc(CN2C(=O)CCC2C(=O)NC2CCCC2)cc1` (stereo not given), the inhibition was 0% (inactive).

Values taken from PubChem BioAssay.
